Measured values taken from the supplement of paper PMC10849652.
Of roughly 8,800 targets only a part is listed; those with a hit were picked by preference. About 0.5% of all pairs of compound and target were hits.

Key:
Experiment in all cases: log2 fold change, soluble protein after heating vs DMSO (PISA); higher = thermal stabilisation; K562 lysate, 10 uM; active = over 0.2 and 3.5 SD of the protein, either way, in both replicates (recomputed)
[1] = compound: CN1CC[C@H](c2c(O)cc(O)c3c(=O)cc(-c4ccccc4Cl)oc23)[C@H](O)C1 [alvocidib]
How it was run: (§1)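 To prepare the extract, K562 pellets were dounce-homogenised in PBS pH 7.4 with 1 mM MgCl2, giving crude material at 1 mg/mL protein. This was treated with 10 μM compound for 30 min, then heated in aliquots for 3 min over 48°C-58°C before pooling and addition of NP-40 to 0.5% at 4°C. Centrifugation at 21,000xg for 90 min left soluble protein in the supernatant, which TMTpro 16plex LC-MS/MS quantified with equalised channel sums. Results are log-two fold changes in thermal stability compared with solvent controls, from duplicates.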

[2] = compound: CN1CCc2c(c3ccccc3n2Cc2ccc(C(=O)NO)cc2)C1 [Tubastatin A]
How it was run: as §1

[3] = compound: CNC(=O)C1=CC=CC=C1NC2=NC(=NC=C2Cl)NC3=C(C=C(C=C3)N4CCOCC4)OC
How it was run: as §1

[4] = compound: CNC(=O)c1ccc(Nc2ncc(C(F)(F)F)c(NCc3nccnc3N(C)S(C)(=O)=O)n2)cc1 [defactinib]
How it was run: as §1

[5] = compound: CNc1nc(-c2ccc3c(N)n[nH]c3c2)cc(N2C[C@@H](C(=O)NC3CCCCC3)CC[C@H]2C)n1
How it was run: as §1

[6] = compound: COC(=O)N[C@@H](C)CNc1nccc(-c2cn(C(C)C)nc2-c2cc(Cl)cc(NS(C)(=O)=O)c2F)n1 [encorafenib]
How it was run: as §1

[7] = compound: COC(=O)[C@H](CCSC)NC(=O)C1=C(C=C(C=C1)NC[C@H](CS)N)C2=CC=CC=C2
How it was run: as §1

[8] = compound: COc1cc(Nc2ncc3c(n2)-c2ccc(Cl)cc2C(c2c(F)cccc2OC)=NC3)ccc1C(=O)O [alisertib]
How it was run: as §1

[9] = compound: COc1cc2nc(-c3cc(F)ccc3O)nc(N[C@@H]3CNC[C@H]3C(C)(C)O)c2cc1OC
How it was run: as §1

[10] = compound: COc1cc2ncnc(Nc3ccc(F)c(Cl)c3)c2cc1OCCCN1CCOCC1 [gefitinib]
How it was run: as §1

[11] = compound: CS(=O)(=O)CCNCc1ccc(-c2ccc3ncnc(Nc4ccc(OCc5cccc(F)c5)c(Cl)c4)c3c2)o1 [lapatinib]
How it was run: as §1

[12] = compound: CS(=O)(=O)N1CCN(Cc2cc3nc(-c4cccc5[nH]ncc45)nc(N4CCOCC4)c3s2)CC1 [pictilisib]
How it was run: as §1

[13] = compound: C[C@@H](Oc1cc(-c2cnn(C3CCNCC3)c2)cnc1N)c1c(Cl)ccc(F)c1Cl [crizotinib]
How it was run: as §1

[14] = compound: C[C@H](C1=CC=C(C=C1)C(=O)NC2=C3C=CNC3=NC=C2)N
How it was run: as §1

[15] = compound: C[C@H](Nc1ncnc2nc[nH]c12)c1cc2cccc(Cl)c2c(=O)n1-c1ccccc1 [duvelisib]
How it was run: as §1

[16] = compound: Cc1cc(Nc2cc(CN3CCOCC3)c3nc(C)c(Cc4ccc(Cl)cc4F)n3n2)n[nH]1 [gandotinib]
How it was run: as §1

[17] = compound: Cc1cc(Nc2cc(N3CCN(C)CC3)nc(Sc3ccc(NC(=O)C4CC4)cc3)n2)n[nH]1 [tozasertib]
How it was run: as §1

[18] = compound: Cc1ccc(-n2nc(C(C)(C)C)cc2NC(=O)Nc2ccc(OCCN3CCOCC3)c3ccccc23)cc1 [doramapimod]
How it was run: as §1

[19] = compound: Cc1ccc(NC(=O)c2ccc(CN3CC[C@H](N(C)C)C3)c(C(F)(F)F)c2)cc1Nc1nccc(-c2cncnc2)n1 [bafetinib]
How it was run: as §1

[20] = compound: Cc1cccc(CC(=O)N2CCc3c2ccc(-c2cn(C)c4ncnc(N)c24)c3F)n1
How it was run: as §1

Measured: log2 fold change

NFIC (UniProt P08651)
inactive: [1] -0.103 | [2] -0.104 | [3] 0.078 | [4] -0.153 | [5] -0.048 | [6] 0.121 | [7] -0.025 | [8] 0 | [9] -0.025 | [10] 0.117 | [11] -0.004 | [12] 0.109 | [13] 0.007 | [14] -0.361 | [15] -0.002 | [16] 0.237 | [17] 0.035 | [18] 0.139 | [19] -0.038 | [20] 0.003

NOB1 (UniProt Q9ULX3)
Sequence of UniProt Q9ULX3 (Q9ULX3 whole entry, looked up): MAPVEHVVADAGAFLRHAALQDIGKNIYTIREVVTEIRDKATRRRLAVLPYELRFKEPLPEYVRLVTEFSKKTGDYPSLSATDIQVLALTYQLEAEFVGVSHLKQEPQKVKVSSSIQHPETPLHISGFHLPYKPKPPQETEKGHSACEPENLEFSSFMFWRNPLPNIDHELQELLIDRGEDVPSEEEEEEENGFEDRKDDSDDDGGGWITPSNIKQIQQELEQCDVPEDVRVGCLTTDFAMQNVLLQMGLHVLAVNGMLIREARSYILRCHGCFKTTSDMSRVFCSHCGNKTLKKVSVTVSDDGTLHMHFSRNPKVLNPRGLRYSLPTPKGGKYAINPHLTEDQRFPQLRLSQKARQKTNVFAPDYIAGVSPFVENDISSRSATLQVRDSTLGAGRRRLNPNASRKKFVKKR
active: [14] 0.283
inactive: [1] 0.077 | [2] -0.129 | [3] -0.005 | [4] 0 | [5] -0.011 | [6] 0.036 | [7] 0.037 | [8] 0.047 | [9] -0.031 | [10] -0.022 | [11] 0.027 | [12] 0.01 | [13] -0.019 | [15] -0.033 | [16] -0.084 | [17] 0.011 | [18] -0.023 | [19] -0.041 | [20] -0.048

NUP210 (UniProt Q8TEM1)
Sequence of UniProt Q8TEM1 (Q8TEM1 whole entry, looked up): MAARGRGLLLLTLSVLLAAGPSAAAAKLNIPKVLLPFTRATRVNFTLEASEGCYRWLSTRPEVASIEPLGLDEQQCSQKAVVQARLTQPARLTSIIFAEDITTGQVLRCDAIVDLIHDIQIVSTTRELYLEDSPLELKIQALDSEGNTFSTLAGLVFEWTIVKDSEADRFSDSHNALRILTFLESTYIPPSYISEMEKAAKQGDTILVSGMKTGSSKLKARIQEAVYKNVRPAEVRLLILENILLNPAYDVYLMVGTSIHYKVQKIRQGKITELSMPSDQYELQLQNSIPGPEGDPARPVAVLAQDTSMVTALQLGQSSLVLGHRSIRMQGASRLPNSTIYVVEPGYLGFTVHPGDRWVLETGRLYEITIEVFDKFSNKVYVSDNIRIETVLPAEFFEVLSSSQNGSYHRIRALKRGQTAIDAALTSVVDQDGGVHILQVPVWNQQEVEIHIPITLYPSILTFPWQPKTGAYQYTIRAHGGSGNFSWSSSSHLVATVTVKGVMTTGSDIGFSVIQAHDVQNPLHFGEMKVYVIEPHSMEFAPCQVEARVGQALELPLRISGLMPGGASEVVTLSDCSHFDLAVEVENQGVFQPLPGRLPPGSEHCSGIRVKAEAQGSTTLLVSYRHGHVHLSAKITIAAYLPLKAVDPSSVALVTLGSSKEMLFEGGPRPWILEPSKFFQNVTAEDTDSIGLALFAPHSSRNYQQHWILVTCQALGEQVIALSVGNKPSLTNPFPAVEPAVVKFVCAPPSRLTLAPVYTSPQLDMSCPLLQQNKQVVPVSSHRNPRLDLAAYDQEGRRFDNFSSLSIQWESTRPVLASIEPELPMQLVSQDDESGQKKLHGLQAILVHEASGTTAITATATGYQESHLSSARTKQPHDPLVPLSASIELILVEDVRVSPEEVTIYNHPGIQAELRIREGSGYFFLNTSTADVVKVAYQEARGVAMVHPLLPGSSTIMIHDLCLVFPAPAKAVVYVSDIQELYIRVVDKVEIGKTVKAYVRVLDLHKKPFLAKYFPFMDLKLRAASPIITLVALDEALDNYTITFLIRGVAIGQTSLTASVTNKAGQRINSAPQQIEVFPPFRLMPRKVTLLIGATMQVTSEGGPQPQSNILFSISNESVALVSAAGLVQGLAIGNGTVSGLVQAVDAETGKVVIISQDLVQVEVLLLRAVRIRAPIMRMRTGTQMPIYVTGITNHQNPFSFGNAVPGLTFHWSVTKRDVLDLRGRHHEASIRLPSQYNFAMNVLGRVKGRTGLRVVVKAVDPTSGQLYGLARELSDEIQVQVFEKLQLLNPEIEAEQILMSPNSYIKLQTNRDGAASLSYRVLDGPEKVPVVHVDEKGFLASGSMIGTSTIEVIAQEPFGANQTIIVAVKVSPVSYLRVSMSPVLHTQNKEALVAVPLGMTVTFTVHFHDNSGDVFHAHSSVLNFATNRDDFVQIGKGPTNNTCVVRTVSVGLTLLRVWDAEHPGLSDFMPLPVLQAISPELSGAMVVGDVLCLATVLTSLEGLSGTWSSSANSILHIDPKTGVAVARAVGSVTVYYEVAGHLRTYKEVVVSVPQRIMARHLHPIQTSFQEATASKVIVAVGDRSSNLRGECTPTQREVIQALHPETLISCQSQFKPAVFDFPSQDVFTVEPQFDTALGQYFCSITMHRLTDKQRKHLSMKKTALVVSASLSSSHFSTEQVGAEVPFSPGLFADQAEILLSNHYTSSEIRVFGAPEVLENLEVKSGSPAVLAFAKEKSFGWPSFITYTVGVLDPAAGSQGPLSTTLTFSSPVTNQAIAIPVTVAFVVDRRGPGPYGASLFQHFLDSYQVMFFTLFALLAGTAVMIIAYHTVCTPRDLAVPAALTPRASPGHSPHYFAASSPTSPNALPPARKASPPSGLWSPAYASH
inactive: [1] 0.014 | [2] 0.107 | [3] -0.061 | [4] 0.035 | [5] -0.011 | [6] 0.086 | [7] 0.145 | [8] 0.009 | [9] 0.002 | [10] 0.003 | [11] -0.074 | [12] -0.076 | [13] -0.028 | [14] -0.034 | [15] 0.013 | [16] -0.08 | [17] -0.012 | [18] -0.017 | [19] -0.007 | [20] 0.044

OARD1 (UniProt Q9Y530)
Sequence of UniProt Q9Y530 (Q9Y530 whole entry, looked up): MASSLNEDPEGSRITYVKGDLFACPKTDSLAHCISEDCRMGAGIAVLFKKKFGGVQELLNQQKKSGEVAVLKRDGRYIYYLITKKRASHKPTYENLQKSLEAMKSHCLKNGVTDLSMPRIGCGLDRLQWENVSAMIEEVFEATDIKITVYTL
inactive: [1] -0.003 | [2] -0.097 | [3] 0 | [4] 0.037 | [5] -0.11 | [6] 0.011 | [7] 0.018 | [8] 0.011 | [9] 0.028 | [10] -0.014 | [11] -0.001 | [12] -0.011 | [13] -0.003 | [14] -0.022 | [15] -0.015 | [16] -0.012 | [17] 0.042 | [18] 0.035 | [19] -0.023 | [20] 0.037

NCAPD2 (UniProt Q15021)
inactive: [1] 0.007 | [2] -0.119 | [3] 0.013 | [4] 0.002 | [5] -0.018 | [6] 0.013 | [7] 0.076 | [8] 0.004 | [9] -0.005 | [10] -0.016 | [11] -0.033 | [12] 0.001 | [13] -0.049 | [14] -0.003 | [15] 0.014 | [16] -0.115 | [17] -0.006 | [18] 0.011 | [19] -0.036 | [20] 0.029

MRPS31 (UniProt Q92665)
inactive: [1] -0.023 | [2] 0.002 | [3] -0.029 | [4] 0.024 | [5] 0.018 | [6] 0.006 | [7] -0.02 | [8] 0.007 | [9] -0.017 | [10] -0.014 | [11] 0.012 | [12] 0.012 | [13] -0.02 | [14] -0.002 | [15] -0.015 | [16] -0.006 | [17] 0.033 | [18] 0.047 | [19] -0.009 | [20] 0.051

OGT (UniProt O15294)
inactive: [1] 0.045 | [2] -0.129 | [3] 0.054 | [4] 0.018 | [5] 0.019 | [6] 0.043 | [7] 0.121 | [8] 0.01 | [9] 0.007 | [10] -0.015 | [11] -0.006 | [12] -0.038 | [13] -0.038 | [14] -0.016 | [15] -0.016 | [16] -0.086 | [17] 0.016 | [18] 0.009 | [19] -0.011 | [20] -0.029

PAN2 isoform 2 (UniProt Q504Q3)
Sequence of UniProt Q504Q3 (Q504Q3 whole entry, looked up): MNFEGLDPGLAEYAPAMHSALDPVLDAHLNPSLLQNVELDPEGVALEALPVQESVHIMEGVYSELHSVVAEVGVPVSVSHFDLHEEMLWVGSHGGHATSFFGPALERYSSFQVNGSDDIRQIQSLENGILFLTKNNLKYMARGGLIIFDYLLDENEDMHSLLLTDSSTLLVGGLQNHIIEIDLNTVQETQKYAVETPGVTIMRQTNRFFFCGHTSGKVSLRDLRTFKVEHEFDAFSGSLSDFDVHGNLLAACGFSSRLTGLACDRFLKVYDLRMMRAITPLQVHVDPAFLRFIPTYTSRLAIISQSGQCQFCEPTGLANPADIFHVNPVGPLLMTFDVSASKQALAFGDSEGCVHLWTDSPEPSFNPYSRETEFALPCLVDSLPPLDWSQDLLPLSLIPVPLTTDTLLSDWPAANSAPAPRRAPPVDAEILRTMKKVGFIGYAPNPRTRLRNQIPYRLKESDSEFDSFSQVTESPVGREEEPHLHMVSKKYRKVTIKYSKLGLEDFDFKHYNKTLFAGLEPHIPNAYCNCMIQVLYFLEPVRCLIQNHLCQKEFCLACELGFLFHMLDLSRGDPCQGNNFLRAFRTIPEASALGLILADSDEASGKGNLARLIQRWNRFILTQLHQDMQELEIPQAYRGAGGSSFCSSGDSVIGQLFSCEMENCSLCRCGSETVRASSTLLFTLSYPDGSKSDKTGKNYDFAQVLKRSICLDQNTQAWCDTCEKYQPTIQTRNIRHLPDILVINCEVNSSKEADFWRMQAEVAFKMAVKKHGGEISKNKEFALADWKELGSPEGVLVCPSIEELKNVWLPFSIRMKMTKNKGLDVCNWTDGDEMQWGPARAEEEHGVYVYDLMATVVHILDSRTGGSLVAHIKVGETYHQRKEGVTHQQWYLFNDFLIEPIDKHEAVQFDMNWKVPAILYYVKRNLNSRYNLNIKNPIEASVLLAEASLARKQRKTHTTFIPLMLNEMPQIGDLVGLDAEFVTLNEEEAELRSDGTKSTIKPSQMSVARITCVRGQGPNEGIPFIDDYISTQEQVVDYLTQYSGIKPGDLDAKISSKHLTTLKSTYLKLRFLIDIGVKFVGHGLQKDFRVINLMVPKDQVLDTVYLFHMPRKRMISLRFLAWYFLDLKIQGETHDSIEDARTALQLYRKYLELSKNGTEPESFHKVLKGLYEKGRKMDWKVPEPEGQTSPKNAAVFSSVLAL
active: [17] 0.27
inactive: [1] -0.023 | [2] -0.025 | [3] -0.018 | [4] -0.099 | [5] -0.046 | [6] 0.08 | [7] -0.041 | [8] 0 | [9] -0.043 | [10] -0.044 | [11] -0.044 | [12] 0.045 | [13] -0.085 | [14] 0.003 | [15] 0.041 | [16] -0.053 | [18] 0.09 | [19] -0.108 | [20] 0.084

MTHFD1, A0A384N5Y3
inactive: [1] 0.036 | [2] -0.076 | [3] -0.01 | [4] 0.03 | [5] 0.002 | [6] -0.016 | [7] 0.145 | [8] -0.007 | [9] -0.012 | [10] -0.025 | [11] -0.008 | [12] -0.003 | [13] -0.064 | [14] 0.04 | [15] 0.015 | [16] -0.087 | [17] 0.028 | [18] 0.043 | [19] -0.041 | [20] -0.025

MTHFD1L (UniProt B7ZM99)
inactive: [1] 0.029 | [2] -0.084 | [3] 0.02 | [4] 0.034 | [5] -0.01 | [6] -0.041 | [7] 0.072 | [8] 0.032 | [9] 0.009 | [10] -0.007 | [11] -0.075 | [12] -0.036 | [13] -0.036 | [14] 0.017 | [15] 0.026 | [16] -0.039 | [17] 0.002 | [18] 0.035 | [19] -0.054 | [20] 0.018

NFATC2IP (UniProt Q8NCF5)
Sequence of UniProt Q8NCF5 (Q8NCF5 whole entry, looked up): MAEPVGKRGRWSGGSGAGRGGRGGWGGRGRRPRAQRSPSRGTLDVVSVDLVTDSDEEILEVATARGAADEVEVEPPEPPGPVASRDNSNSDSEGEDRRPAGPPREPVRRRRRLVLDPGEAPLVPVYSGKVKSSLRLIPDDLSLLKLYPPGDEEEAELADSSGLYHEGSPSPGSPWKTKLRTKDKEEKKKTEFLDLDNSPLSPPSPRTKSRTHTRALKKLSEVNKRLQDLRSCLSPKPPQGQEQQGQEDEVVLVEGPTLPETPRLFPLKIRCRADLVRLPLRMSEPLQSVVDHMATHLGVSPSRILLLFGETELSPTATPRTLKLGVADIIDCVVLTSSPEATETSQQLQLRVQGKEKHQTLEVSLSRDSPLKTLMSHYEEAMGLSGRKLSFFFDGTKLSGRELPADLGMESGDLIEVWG
active: [7] -0.208
inactive: [1] -0.015 | [2] 0.002 | [3] 0.052 | [4] 0 | [5] 0.002 | [6] 0.003 | [8] -0.009 | [9] -0.001 | [10] 0.023 | [11] 0.002 | [12] -0.091 | [13] 0.027 | [14] 0.059 | [15] -0.067 | [16] 0.039 | [17] -0.035 | [18] 0.001 | [19] -0.169 | [20] -0.018

MYO1D (UniProt O94832)
Sequence of UniProt O94832 (O94832 whole entry, looked up): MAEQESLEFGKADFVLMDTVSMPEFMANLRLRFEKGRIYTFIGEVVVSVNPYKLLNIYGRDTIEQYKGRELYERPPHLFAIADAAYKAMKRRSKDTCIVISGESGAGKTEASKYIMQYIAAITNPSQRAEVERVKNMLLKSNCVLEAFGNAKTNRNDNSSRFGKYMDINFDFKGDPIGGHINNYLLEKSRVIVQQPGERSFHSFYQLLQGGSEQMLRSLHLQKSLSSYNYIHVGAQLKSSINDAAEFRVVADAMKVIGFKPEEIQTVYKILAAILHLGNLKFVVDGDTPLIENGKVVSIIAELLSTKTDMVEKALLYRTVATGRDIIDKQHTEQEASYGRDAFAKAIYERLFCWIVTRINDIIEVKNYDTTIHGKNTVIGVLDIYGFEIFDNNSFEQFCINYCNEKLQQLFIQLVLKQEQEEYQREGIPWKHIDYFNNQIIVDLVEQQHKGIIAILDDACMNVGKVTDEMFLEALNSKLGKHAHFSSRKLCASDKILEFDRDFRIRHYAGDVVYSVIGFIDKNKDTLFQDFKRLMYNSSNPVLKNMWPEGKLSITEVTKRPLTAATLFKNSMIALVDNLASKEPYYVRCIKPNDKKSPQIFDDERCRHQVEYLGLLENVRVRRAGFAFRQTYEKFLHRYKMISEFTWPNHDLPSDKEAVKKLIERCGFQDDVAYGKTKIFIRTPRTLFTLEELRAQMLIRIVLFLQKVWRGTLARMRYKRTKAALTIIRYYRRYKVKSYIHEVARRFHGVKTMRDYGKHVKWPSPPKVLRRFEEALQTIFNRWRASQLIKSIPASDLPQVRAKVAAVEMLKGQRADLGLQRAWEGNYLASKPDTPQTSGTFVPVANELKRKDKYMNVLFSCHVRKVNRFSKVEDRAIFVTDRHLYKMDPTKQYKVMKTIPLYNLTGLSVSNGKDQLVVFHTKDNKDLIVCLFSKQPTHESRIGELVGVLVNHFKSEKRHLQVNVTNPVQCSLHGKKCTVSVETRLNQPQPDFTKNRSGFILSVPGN
inactive: [1] 0.026 | [2] -0.091 | [3] -0.006 | [4] 0.048 | [5] -0.008 | [6] 0.058 | [7] -0.012 | [8] -0.019 | [9] 0.012 | [10] -0.016 | [11] 0.014 | [12] -0.051 | [13] -0.035 | [14] 0.016 | [15] -0.028 | [16] -0.072 | [17] 0.01 | [18] 0.011 | [19] -0.041 | [20] -0.005

NUMB (UniProt P49757)
inactive: [1] -0.021 | [2] -0.125 | [3] -0.028 | [4] -0.02 | [5] 0.026 | [6] 0.094 | [7] 0.013 | [8] -0.031 | [9] -0.007 | [10] 0.052 | [11] 0.033 | [12] 0.023 | [13] 0.02 | [14] -0.057 | [15] 0.029 | [16] 0.097 | [17] 0.047 | [18] 0.125 | [19] -0.069 | [20] 0.038

MYCBP2 (UniProt O75592)
inactive: [1] -0.046 | [2] -0.098 | [3] 0.024 | [4] 0.019 | [5] 0.003 | [6] 0.055 | [7] -0.015 | [8] 0.007 | [9] 0.032 | [10] -0.004 | [11] -0.042 | [12] -0.026 | [13] -0.07 | [14] -0.028 | [15] 0.023 | [16] 0.054 | [17] 0.023 | [18] 0.016 | [19] -0.004 | [20] 0.114

MYD88 isoform 6 (UniProt Q99836)
inactive: [1] 0 | [2] -0.216 | [3] -0.006 | [4] 0.013 | [5] 0.001 | [6] 0.003 | [7] -0.003 | [8] 0.021 | [9] -0.005 | [10] -0.039 | [11] 0.014 | [12] -0.006 | [13] -0.007 | [14] -0.032 | [15] 0.03 | [16] -0.009 | [17] 0.068 | [18] 0.019 | [19] -0.018 | [20] 0

NEDD8 (UniProt Q15843)
inactive: [1] 0.169 | [2] 0.132 | [3] 0.083 | [4] 0.019 | [5] 0.037 | [6] 0.015 | [7] -0.062 | [8] 0.021 | [9] -0.03 | [10] -0.148 | [11] 0.04 | [12] 0.028 | [13] 0.041 | [14] 0.19 | [15] 0.019 | [16] -0.062 | [17] 0.06 | [18] -0.049 | [19] -0.117 | [20] -0.107
